Records with an inconclusive call do not appear. Active and inactive are the calls of the source. Unless noted, the call rests on the fitted dose curve; in most records, active means well fitted curve in the direction sought with a large enough effect in the repeat runs; inconclusive means weak or mixed curves; inactive means no such curve, though single readings can be large; an effect the other way counts as inactive or inconclusive.
Tests used:
[1] = qHTS assay for small molecule agonists of the p53 signaling pathway (AID 651631; calls by dose curve; further: nearly all actives have a fitted effect of over 15% in size)
Procedure, shortened: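 HCT-116 cells carrying a beta-lactamase reporter under p53 response elements were dosed with compound for 16 h at 37 °C. LiveBLAzer B/G FRET substrate was then added for 2 h at room temperature, and fluorescence intensity was read to detect pathway agonism.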

[2] = qHTS assay for small molecules that induce genotoxicity in human embryonic kidney cells expressing luciferase-tagged ATAD5 (AID 651632); further: nearly all actives have a fitted effect of over 15% in size
Procedure, shortened: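 Increased luciferase signal from ATAD5-tagged reporter cells indicates DNA-damage-driven ATAD5 induction. HEK293T cells are treated for 16 hr at 37C before detection with Amplite.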

[3] = qHTS assay for small molecule agonists of the p53 signaling pathway - cell viability (AID 651633; calls by dose curve;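 further: p53RE-bla HCT reporter cells with a stable beta-lactamase p53 reporter; series mostly up to about 83 µM; nearly all actives have a fitted effect of over 30% in size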)
Procedure, shortened: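 p53RE-bla cells, seeded at 4,000 per well and rested 5 h at 37 C/5% CO2, received compounds in DMSO for 16 h at 37 C. CellTiter-Glo was then added, and luminescence was read after 30 min at room temperature to gauge cytotoxicity.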

[4] = qHTS assay for small molecules that induce genotoxicity in human embryonic kidney cells expressing luciferase-tagged ATAD5 - cell viability (AID 651634; calls by dose curve; further: nearly all actives have a fitted effect of over 25% in size)
Procedure, shortened: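 Cytotoxicity counterscreen in HEK293T cells bearing an ATAD5-luciferase reporter: live-cell protease activity measured by CellTiter-Fluor fluorescence after 15.5 hr compound exposure.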

[5] = qHTS assay for small molecule disruptors of the mitochondrial membrane potential - cell viability (AID 720634; calls by dose curve;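 further: human HepG2 liver cancer cells; series mostly up to about 83 µM; nearly all actives have a fitted effect of over 20% in size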)
Procedure, shortened: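 After overnight attachment at 37 C, HepG2 cells received compound or DMSO vehicle for 1 hr. Viability is then taken from ATP-driven luminescence following a 30 min room-temperature CellTiter-Glo step.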

[6] = qHTS assay to test for compound auto fluorescence at 590 nm (red) in HepG2 cells (AID 720674)
Procedure, shortened: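 Rose Bengal sodium served as the red fluorophore standard. HepG2 monolayers (overnight attachment, MEM with 10% FBS) were exposed to test compounds for 1 hr at 37 C and read at Ex 540/Em 590 nm.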

[7] = qHTS assay to test for compound auto fluorescence at 535 nm (green) in HepG2 cells (AID 720675)
[8] = qHTS assay to test for compound auto fluorescence at 460 nm (blue) in HEK293 cells (AID 720678)
Procedure, shortened: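 Triamterene serves as the blue fluorophore standard. Compound signal at 405/460 nm is read in HEK293 wells (2,000 cells, 10% dialyzed FBS) after overnight treatment at 37C.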

[9] = qHTS assay to test for compound auto fluorescence at 590 nm (red) in HEK293 cells (AID 720679)
Procedure, shortened: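 We plated HEK293 cells in 10% dialyzed FBS medium, let them adhere for 4-5 hr, then added 23 nL compound. Overnight at 37C and 5% CO2 preceded fluorescence measurement at 540/590nm.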

[10] = qHTS assay to test for compound auto fluorescence at 535 nm (green) in HEK293 cells (AID 720680)
[11] = qHTS assay to test for compound auto fluorescence at 460 nm (blue) in HEK293 cell free culture (AID 720681)
Procedure, shortened: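 Test compounds were pinned into cell-free culture medium (DMEM with 10% FBS) and fluorescence was read directly at Ex/Em 405/460 nm. Signals were expressed as fluorescence equivalents of triamterene, with DMSO vehicle as control.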

[12] = qHTS assay to test for compound auto fluorescence at 535 nm (green) in HEK293 cell free culture (AID 720682)
Procedure, shortened: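 Green-label autofluorescence (485 nm excitation, 535 nm emission) measured on compound added to cell-free culture medium (DMEM, 10% FBS). Output is expressed relative to fluorescein.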

[13] = qHTS assay to test for compound auto fluorescence at 590 nm (red) in HEK293 cell free culture (AID 720683)
Procedure, shortened: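 Tox21 10K library compounds were pinned into cell-free DMEM with 10% FBS and fluorescence was read at excitation 540 nm. Activity is expressed as Rose Bengal sodium equivalency.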

[14] = qHTS assay to test for compound auto fluorescence at 590 nm (red) in HepG2 cell free culture (AID 720684)
Procedure, shortened: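 Measured in medium alone (MEM containing 10% FBS) following pintool addition of compound; emission at 590 nm with 540 nm excitation, referenced to Rose Bengal sodium.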

[15] = qHTS assay to test for compound auto fluorescence at 460 nm (blue) in HepG2 cell free culture (AID 720685)
Procedure, shortened: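 Compound (23 nL) or DMSO pinned into cell-free MEM with 10% FBS; blue fluorescence read at 405/460 nm excitation/emission, expressed as auto-fluorescence equivalency to triamterene.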

[16] = qHTS assay to test for compound auto fluorescence at 535 nm (green) in HepG2 cell free culture (AID 720686)
[17] = qHTS assay to test for compound auto fluorescence at 460 nm (blue) in HepG2 cells (AID 720687)
Procedure, shortened: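 Cells (2,000/well in MEM with 10% FBS) attached overnight at 37 C, then were exposed to compound or DMSO for 1 hr at 37 C, 5% CO2. Fluorescence read at Ex/Em 405/460 nm, expressed as triamterene-equivalent signal.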

[18] = target: Glucocorticoid receptor (Homo sapiens) (UniProt P04150); experiment: qHTS assay to identify small molecule agonists of the glucocorticoid receptor (GR) signaling pathway (AID 720691; active means well fitted activation curve with a large enough effect in the signal ratio in the repeat runs, not every such curve was filed as active; the % refers to the signal ratio)
Procedure, shortened: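 Agonist mode in a HeLa line carrying a GRE-controlled beta-lactamase reporter. Compounds act for 18 h at 37 C before a 2 h room-temperature FRET substrate step and fluorescence reading.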

[19] = target: Glucocorticoid receptor (Homo sapiens) (UniProt P04150); experiment: qHTS assay to identify small molecule antagonists of the glucocorticoid receptor (GR) signaling pathway (AID 720692; active means well fitted inhibition curve with a large enough effect in the signal ratio in the repeat runs, not every such curve was filed as active; the % refers to the signal ratio)
Procedure, shortened: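 Cells plated, rested 4 h at 37 C/5% CO2; compounds in DMSO pin-transferred; dexamethasone added to 5 nM final; 18 h at 37 C; B/G FRET substrate added, 2 h room temperature; fluorescence measured.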

[20] = qHTS assay for small molecule disruptors of the mitochondrial membrane potential (AID 720635)
Procedure, shortened: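 HepG2 cells (2,000/well) attached overnight at 37C, then took compound for 1 hr at 37C, 5% CO2. Mito-MPS dye was added for 30 min; fluorescence was read at 490/535 nm (monomers) and 540/590 nm (aggregates).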
On the % scale 0 is the no-effect control and ±100 the full control effect.

Sequence of Glucocorticoid receptor (Homo sapiens) (P04150 whole entry, looked up): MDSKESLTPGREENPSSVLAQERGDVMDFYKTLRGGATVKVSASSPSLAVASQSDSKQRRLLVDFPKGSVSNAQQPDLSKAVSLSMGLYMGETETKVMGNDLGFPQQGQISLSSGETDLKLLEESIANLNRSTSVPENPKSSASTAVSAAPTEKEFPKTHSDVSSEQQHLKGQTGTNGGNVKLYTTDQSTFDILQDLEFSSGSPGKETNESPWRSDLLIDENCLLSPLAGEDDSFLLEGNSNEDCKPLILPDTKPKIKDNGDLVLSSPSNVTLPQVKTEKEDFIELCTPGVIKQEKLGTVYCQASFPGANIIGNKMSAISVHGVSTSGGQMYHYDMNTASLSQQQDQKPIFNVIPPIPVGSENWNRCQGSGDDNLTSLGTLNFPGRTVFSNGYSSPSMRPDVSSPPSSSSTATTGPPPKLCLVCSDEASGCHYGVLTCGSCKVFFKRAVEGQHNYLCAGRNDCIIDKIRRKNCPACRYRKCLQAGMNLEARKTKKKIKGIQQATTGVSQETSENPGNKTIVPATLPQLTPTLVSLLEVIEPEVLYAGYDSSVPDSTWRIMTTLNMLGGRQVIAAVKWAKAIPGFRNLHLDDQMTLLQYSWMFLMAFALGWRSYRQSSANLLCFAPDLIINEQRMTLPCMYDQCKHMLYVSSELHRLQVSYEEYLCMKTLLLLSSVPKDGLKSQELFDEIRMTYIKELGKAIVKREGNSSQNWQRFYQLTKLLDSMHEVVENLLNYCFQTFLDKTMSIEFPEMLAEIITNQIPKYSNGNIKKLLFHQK

CCCCCCC(O)CCOC(C)=O (stereo not drawn)
inactive: Potency [1] | Potency [2] | Potency [3] | Potency [4] | outcome [5] | outcome [6] | outcome [7] | Potency [8] | outcome [9] | outcome [10] | Potency [11] | outcome [12] | outcome [13] | outcome [14] | Potency [15] | outcome [16] | Potency [17]

CCN(CC)CCOC(=O)C(c1ccccc1)c1ccccc1
inactive: Potency [1] | Potency [2] | Potency [3] | Potency [4] | outcome [5] | outcome [6] | outcome [7] | Potency [8] | outcome [9] | outcome [10] | Potency [11] | outcome [12] | outcome [13] | outcome [14] | Potency [15] | outcome [16] | Potency [17] | Potency [18] | Potency [19]

C1CCCCC1
inactive: Potency [1] | Potency [2] | Potency [3] | Potency [4] | outcome [5] | Potency [20] | outcome [6] | Potency [8] | outcome [9] | outcome [10] | Potency [11] | outcome [12] | outcome [13] | outcome [14] | Potency [15] | outcome [16] | Potency [17] | Potency [18] | Potency [19]

CCC(CO)(CO)[N+](=O)[O-]
inactive: Potency [1] | Potency [2] | Potency [3] | Potency [4] | outcome [5] | outcome [6] | outcome [7] | Potency [8] | outcome [9] | outcome [10] | Potency [11] | outcome [12] | outcome [13] | outcome [14] | Potency [15] | outcome [16] | Potency [17] | Potency [18]

CCNc1nc(N)nc(Cl)n1
inactive: Potency [1] | Potency [2] | Potency [3] | Potency [4] | outcome [5] | outcome [6] | outcome [7] | Potency [8] | outcome [9] | outcome [10] | Potency [11] | outcome [12] | outcome [13] | outcome [14] | Potency [15] | outcome [16] | Potency [17]

CC(=O)NCCO
inactive: Potency [1] | Potency [2] | Potency [3] | Potency [4] | outcome [5] | Potency [20] | outcome [6] | outcome [7] | Potency [8] | Potency [11] | outcome [12] | outcome [13] | outcome [14] | Potency [15] | outcome [16] | Potency [17] | Potency [18] | Potency [19]

CC(=O)OC(C)C[N+](C)(C)C (stereo not drawn)
inactive: Potency [1] | Potency [2] | Potency [3] | Potency [4] | outcome [5] | fluorescence, relative to Rose Bengal [6] 0.553% [at 18.6 µM] | fluorescence, % of fluorescein control [7] 0.0253% [at 18.6 µM] | fluorescence, % of triamterene [8] -0.423% [at 18.6 µM] | fluorescence, % of fluorescent control [9] -0.334% [at 18.6 µM] | fluorescence, % of fluorescein [10] -0.0571% [at 18.6 µM] | fluorescence, % of fluorescent control [11] -0.0614% [at 18.6 µM] | activity change [12] -0.0135% [at 18.6 µM] | fluorescence, % of fluorescent control [13] 0.423% [at 18.6 µM] | fluorescence, % of Rose Bengal [14] -0.229% [at 18.6 µM] | fluorescence, % of fluorescent control [15] -0.0627% [at 18.6 µM] | fluorescence, % of fluorescein control [16] -0.0048% [at 18.6 µM] | fluorescence, % of fluorescent control [17] -0.0338% [at 18.6 µM] | Potency [18] | Potency [19]

CC(C)(C)S
inactive: Potency [1] | Potency [2] | Potency [3] | Potency [4] | outcome [5] | Potency [20] | outcome [6] | Potency [8] | outcome [9] | Potency [11] | outcome [12] | outcome [13] | outcome [14] | Potency [15] | outcome [16] | Potency [17] | Potency [18]

O=S(=O)(O)CO
inactive: Potency [1] | Potency [2] | Potency [3] | Potency [4] | outcome [5] | outcome [6] | outcome [7] | Potency [8] | outcome [9] | outcome [10] | Potency [11] | outcome [12] | outcome [13] | outcome [14] | Potency [15] | outcome [16] | Potency [17] | Potency [18] | Potency [19]

CC[C@H]1OC(=O)[C@H](C)[C@@H](O[C@H]2C[C@@](C)(OC)[C@@H](O)[C@H](C)O2)[C@H](C)[C@@H](O[C@@H]2O[C@H](C)C[C@H](N(C)C)[C@H]2O)[C@](C)(O)C[C@@H](C)CN(C)[C@H](C)[C@@H](O)[C@]1(C)O
inactive: Potency [1] | Potency [2] | Potency [3] | Potency [4] | outcome [5] | outcome [6] | outcome [7] | Potency [8] | outcome [9] | outcome [10] | Potency [11] | outcome [12] | outcome [13] | outcome [14] | Potency [15] | outcome [16] | Potency [17]

O=C(C(=O)c1ccco1)c1ccco1
inactive: Potency [1] | Potency [2] | Potency [3] | Potency [4] | outcome [5] | outcome [6] | outcome [7] | Potency [8] | outcome [9] | outcome [10] | Potency [11] | outcome [12] | outcome [13] | outcome [14] | Potency [15] | outcome [16] | Potency [17] | Potency [18] | Potency [19]

CC(C)N(C)C
inactive: Potency [1] | Potency [2] | Potency [3] | Potency [4] | outcome [5] | outcome [6] | outcome [7] | Potency [8] | outcome [9] | outcome [10] | Potency [11] | outcome [12] | outcome [13] | outcome [14] | Potency [15] | outcome [16] | Potency [17] | Potency [18] | Potency [19]
